HT1080NT lethal = kills 2HG-producing HT-1080-NT fibrosarcoma cells. HT-1080-NT fibrosarcoma viability, CellTiter-Glo ATP luminescence, 48 h. Potency, µM (series often up to 46.1 µM), inactives show top-dose activity, negative = less viability, hits mostly cytotoxic. hit rate 1.6% among 360,000;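 further: NT is the 2HG producing partner of a matched IDH1 knockdown line; potency means the concentration at half of the fitted maximal effect; 0% = DMSO-treated cells and -100% = media-only wells without cells; nearly all actives have a fitted effect of over 55% in size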
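750 cells/well, RPMI + 5% FBS; 2 h settle, compound pin-transfer, 48 h at 37 degrees C. CellTiter-Glo 10 min RT, luminescence. Normalized to DMSO and media-only wells.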
IL1B secr inh = inhibitors of inflammasome signaling (IL-1 beta secretion); THP-1 LPS/ATP IL-1B secretion, AlphaLISA, 16 h; stronger effect = lower value; activity change, % at 57.5 µM; hit rate 4.7% among 360,000; AID 743279; in the data active means activity change below about -50%; inconclusive means mostly about -30% to -49%
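Secreted IL-1B measured by AlphaLISA bead assay after 16 h compound exposure of THP-1 cells; compounds (final up to 57.5 uM) added 1 h before LPS (250 ng/mL) and ATP (1.25 mM) stimulation; lower signal means less secretion.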
HT1080 IDH1KD tx = HT-1080 IDH1 knockdown cell toxicity (counter line). Potency, µM (series often up to 46.1 µM), inactives show at the highest dose activity, negative = toxicity, usual class: cytotoxic. hit rate 2% among 360,000. HT-1080 IDH1 knockdown viability, ATP luminescence, 48 h;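 further: potency means the concentration at half of the fitted maximal effect; 0% = DMSO wells and -100% = cell-free medium wells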
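In this qHTS, HT-1080 cells depleted of IDH1 are exposed for 48 h at 37 °C to compound titrations. Toxicity is scored from CellTiter-Glo luminescence, with DMSO as full viability and medium alone as none.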
DT40 TDP1 CPT = growth inhibition of DT40 Tdp1-/-;hTDP1 cells with camptothecin (screen for TDP1 inhibitors); chicken DT40 Tdp1-/-;hTDP1 cells + 20 nM CPT, ATP luminescence, 48 h; Potency, µM (top dose mostly 46.2 µM), without a hit: at the top dose activity change, negative = growth inhibition, actives largely listed as inhibitors; hit rate 12% among 420,000; further: potency means the concentration at half of the fitted maximal effect; nearly all actives have a fitted effect of over 55% in size
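Chicken DT40 Tdp1-/- cells complemented with human TDP1, 400 cells/well, exposed to compounds plus 20 nM camptothecin for at least 48 h at 37 C; viability read as ATP content by CellTiter-Glo luminescence.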
DT40 TDP1 no CPT = qHTS for Inhibitors of human tyrosyl-DNA phosphodiesterase 1 (TDP1): qHTS in cells in absence of CPT | hit rate 15% among 420,000 | DT40 Tdp1-/- hTDP1 cells, no CPT, ATP luminescence, 48 h | Potency, µM (doses to about 46.2 µM), for inactives: at the highest dose activity change, negative = growth inhibition, usual class: inhibitors; further: potency means the concentration at half of the fitted maximal effect; nearly all actives have a fitted effect of over 55% in size
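A cellular qHTS used chicken DT40 cells lacking endogenous Tdp1 but carrying stably transfected human TDP1. Compounds were applied without camptothecin, and cell growth kinetics were judged by ATP-dependent luminescence after ≥48 hr.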
* hit, by the source's call; ? = inconclusive; . = no result shown; [ ] = another dose, or the depositor's remark. An excerpt weighted towards active compounds, which were near 19% of everything screened. Unless noted, the call rests on the fitted dose curve; in most records, active means well fitted curve in the direction sought with a large enough effect; inconclusive means small, poorly fitted or top-dose-only effect, or another doubt; inactive means no such curve, though single readings can be large; an effect the other way counts as inactive or inconclusive. Unless noted, on the % scale 0 is the no-effect control and ±100 the full control effect.

SMILES	HT1080NT lethal	IL1B secr inh	HT1080 IDH1KD tx	DT40 TDP1 CPT	DT40 TDP1 no CPT
CCN(C[C@H]1N[C@@](Cc2ccccc2)(C(=O)OC)[C@H]2C(=O)N(Cc3ccccc3)C(=O)[C@@H]12)C(=O)COc1ccccc1	4%	-21	4%	21µM*	18µM*
Cc1ccc(Cc2c(-c3ccccc3)nc3cc(C)ccn23)cc1	-3%	20	-12%	16µM*	18µM*
Nc1c(Cl)ncnc1NCCO	7%	37	5%	2%	18%
O=C(Cn1cnc2c(nnn2Cc2ccc(Cl)cc2)c1=O)N1CCCc2ccccc21	16%	7	3%	?	?
CCSc1oc(-c2ccc(F)cc2)nc1S(=O)(=O)c1ccc(C)cc1	.	.	.	-102%	16µM*
Cc1sc2ncn(CC(=O)NCCCN3CC(C)CC(C)C3)c(=O)c2c1S(=O)(=O)N1CC(C)CC(C)C1 (stereo not drawn)	-11%	0	-4%	18µM*	?
Cc1c(OCC(F)(F)F)ccnc1CSc1nc2ccccc2[nH]1	-20%	?	-28%	?	23µM*
COc1ccc2c(c1)OC13CCCCC1C2C(C(=O)c1ccccc1)C(=O)N3 (stereo not drawn)	16%	8	7%	?	?
O=C1CCC[C@@H]2C[C@@]3(C[C@@H]4CCN1[C@H]24)Nc1cc(Cl)ccc1NC3=NC1CCCCC1	1%	23	0%	?	?
C[C@H](CO)N1C[C@H](C)[C@H](CN(C)C(=O)Nc2ccc(-c3cccs3)cc2)OCc2cnnn2CCCC1=O	6%	-6	3%	-10%	?
O=S(=O)(c1ccc(Br)cc1)c1nc(-c2ccco2)oc1SCc1ccccc1Cl	.	.	.	16µM*	?
CCN(C[C@H]1N[C@@](Cc2ccccc2)(C(=O)OC)[C@H]2C(=O)N(C)C(=O)[C@@H]12)C(=O)Nc1ccc(C(F)(F)F)cc1	7%	-1	-2%	16µM*	?
COC(=O)C1=C(C(=O)OC)[C@@H]2N(C)c3ccc(OC)cc3[C@@]23C[C@@H](C(=O)OC)N(C(=O)NC2CCCCC2)C3=N1	-4%	-2	-7%	-7%	-25%
CCOc1ccc(NC(=O)c2oc3ccccc3c2NC(=O)Cc2cccc(C)c2)cc1	.	.	.	-28%	?
Cc1nn(-c2ccc(F)cc2)c2nc(N)c(C#N)c(-c3ccc(O)c(O)c3)c12	?	-7	?	16µM*	23µM*
O=C(c1ccco1)N1CCN(C(=O)c2ccco2)C1=S	?	-100*	16µM*	2.6µM*	5.8µM*
COc1ccc(CC(=O)Nc2ccc(C(=O)Nc3ccccc3C(=O)O)cc2)cc1OC	0%	20	-6%	-12%	-21%
C[C@H](Cc1ccccc1)Nc1ncnc2c1ncn2[C@@H]1O[C@H](CO)[C@@H](O)[C@H]1O	?	-13	8%	?	-29%
Cc1cc2nc(CO)[nH]c2cc1C	-1%	0	0%	0%	4%
COc1cc2nc(CN3CCC(Cc4ccccc4)CC3)[nH]c(=O)c2cc1OC	11%	11	19%	?	?
COc1ccc(CNC(=O)CCc2c(C)c3cc4c(C)coc4cc3oc2=O)cc1	.	.	.	?	15µM*
Cc1ccc(OCCNC(=O)CNC(=O)Cc2cccc3ccccc23)cc1	.	.	.	-27%	-16%
COc1cc2c(cc1NC(=O)COc1ccc(Cl)cc1Br)oc1ccccc12	.	.	.	-3%	0%
CC(C)(C)OC(=O)NCCC(=O)N/N=C/c1ccc2ncccc2c1	13%	6	14%	2%	?
CC1=C(C#N)C(c2ccoc2)C(C(=O)OCc2ccccc2)=C(N)S1 (stereo not drawn)	-2%	-13	-6%	-26%	26µM*
SMILES	HT1080NT lethal	IL1B secr inh	HT1080 IDH1KD tx	DT40 TDP1 CPT	DT40 TDP1 no CPT
CC1Cc2nc(SCC(=O)N3CCCc4ccccc43)n(C)c(=O)c2S1 (stereo not drawn)	-9%	12	-2%	?	13µM*
O=C(COC(=O)CNC(=O)c1ccccc1)NCCCc1ccccc1	6%	-2	13%	-3%	3%
CCCN1CNc2c(c(=O)[nH]c(=S)n2CCC(C)(C)C)C1	-10%	.	-15%	?	13µM*
Cc1[nH]c2c(C)cccc2c1CN1CCC(CO)(Cc2ccccc2)CC1	?	-13	?	?	?
Nc1cc(C(=O)O)c(N)c2c1C(=O)c1ccccc1C2=O	?	0	?	16µM*	?
CCN(CC)C(NC(=O)c1ccccc1)C(=O)c1ccccc1 (stereo not drawn)	9%	2	6%[9.24 µM]	-23%	?
COc1ccc(N2C(=O)CC(Sc3nccc(C)n3)C2=O)cc1 (stereo not drawn)	19%	2	16%	-22%	-29%
COc1ccc([C@H]2CC(=O)C=C(c3ccccc3-c3ccccc3)C2)cc1	?	26	?	23µM*	23µM*
O=C(O)C1CCN(S(=O)(=O)c2cccc3nonc23)CC1	10%	-2	6%	0%	8%
COc1ccc(C(=O)NCCNc2nc3cc(C)cc(C)c3cc2C#N)nc1	21%	-2	19%	-7%	-20%
COC(=O)N/N=C/c1ccc(OS(=O)(=O)c2ccc(C)cc2)c(OC)c1	1%	-72*	-2%	-19%	?
N#CCCn1c(=O)c(-c2ccc(Cl)cc2)nc2cnc(OCc3ccccc3)nc21	.	.	.	-13%	-3%
O=C(CCN1CCc2ccccc2CC1)c1ccc2c(c1)OCCO2	-3%	-58*	-1%	4.6µM*	4.1µM*
Cc1oc(-c2ccccc2NC(=O)c2ccccc2)nc1CNC(=O)c1c(-c2ccccc2)noc1C	.	.	.	0%[9.04 µM]	-12%
Cc1noc(C)c1CC(=O)N1CCOc2c(cc(-c3nc4ccccc4s3)cc2OC2CCOC2)C1 (stereo not drawn)	.	.	.	12%[9.04 µM]	-9%
CCOC(=O)N1CCC(N2Cc3cccc(C(=O)NC(C)c4ccc5c(c4)OCCO5)c3C2=O)CC1 (stereo not drawn)	-11%	-22	-1%	?	23µM*
CC(=O)/C(=N\Nc1ccccc1)Sc1cccc2cccnc12	-8%	-6	-4%	18%	-12%
CC(=O)Nc1cccc(C(=O)N2CCC(n3nccc3NC(=O)CC(C)C)CC2)c1	-3%	-3	0%	1%	10%
CCC(C(=O)OCC(=O)c1c(N)n(CC(C)C)c(=O)n(C)c1=O)c1ccccc1 (stereo not drawn)	-6%	-12	-20%	21µM*	23µM*
COc1ccc(CCN2C(=O)CS/C2=N/NC(=O)c2ccccc2F)cc1OC	-1%	-2	-3%	?	?

Compound activity (PubChem)
